{"source": "PubChem BioAssay AID1645875", "about": "(National Center for Advancing Translational Sciences (NCATS), 2021)", "note": "Records with an inconclusive call do not appear. Active and inactive are the calls of the source. Calls follow the shape of the dose curve; as a rule, active = well fitted inhibition curve with a large enough effect; inconclusive = small, poorly fitted or top-dose-only effect; inactive = no such curve, though single readings can be large or run the other way."}
{"target": "N-terminal Xaa-Pro-Lys N-methyltransferase 1 (Homo sapiens) (UniProt Q9BV86)", "sequence (Q9BV86 whole entry, looked up)": "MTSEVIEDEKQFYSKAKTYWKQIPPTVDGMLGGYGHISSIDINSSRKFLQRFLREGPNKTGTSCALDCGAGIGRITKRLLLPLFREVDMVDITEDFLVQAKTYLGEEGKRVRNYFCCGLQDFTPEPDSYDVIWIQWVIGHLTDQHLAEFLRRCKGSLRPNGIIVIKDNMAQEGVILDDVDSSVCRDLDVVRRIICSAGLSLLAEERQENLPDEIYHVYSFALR", "assay": "Orthogonal qHTS for Inhibitors of N-terminal methyltransferase 1 (NTMT1): ThioGlo Assay", "conditions": "NTMT1 SAHH-coupled ThioGlo fluorescence, 30 min; series mostly up to 84.5 µM", "text": "Assay Submitter (PI): Rong Huang Ph.D. Purdue University, West Lafayette, IN 47907 The N-terminal methytransferase 1 is the first methyltransferase that methylates protein alpha-N-amines and plays an important role in regulating cell mitosis, chromatin interactions and DNA repair. It is observed to be over-expressed in various cancer patient tissues like malignant melanoma and colorectal cancer tissues. Knockdown of NTMT1 in cancer cells causes cell mitotic defects and enhances sensitivity to DNA damaging chemotherapeutics. […] These critical cellular processes in which NTMT1 is implicated, coupled with emerging links to cellular dysfunction, strengthen the inference that NTMT1 is a compelling novel anticancer target. Progress have been made in understanding the molecular properties of NTMT1 and the biological consequences of protein alpha-N-terminal methylation, but there are no specific small molecule probes available for NTMT1 to fully characterize its MTase activity. To address this unmet need, a panel of assay is created and established to enable quantitative high-throughput screening (qHTS) for novel, potent, and selective small molecule NTMT1 inhibitors. Two orthogonal qHTS that use different reagents (ThioGlo vs. MTaseGlo) are developed for primary robotic screening against the NCATS chemical library of more than 400,000 small molecules. Identified inhibitors are reacquired, validated, and further characterized. […] Early Translation Branch (ETB) National Center for Advancing Translational Sciences (NCATS) National Institute of Health (NIH)\nMaterials: NTMT1 enzyme, substrate SPKRIA, control peptide RCC1-6 is provided by the Huang laboratory. MTaseGlo Assay: PROTOCOL TABLE; SEQUENCE No. (e.g., 1, 2, 3, etc.); […] (e.g., Cells, Incubation, Reagent, etc.); VALUE; DESCRIPTION 1; Enzyme; 3 uL; Dispense enzyme mixture (final concentrations of 125 nM NTMT1) into Greiner 1536-well black / solid bottom assay plate (Greiner Bio One, Monroe, NC). 2; Compounds; 23 nL; Compounds (at various concentration) and 1uM final concentration of RCC1-6 (SPKRIA) control were transferred via a Kalypsys Pin Tool (Wako USA) equipped with a 1536-slotted pin array (Wako Automation, Richmond, VA). 3; Incubation; 1 min; Incubate at room temperature. 4; Substrate; 1 uL; Dispense 1 uL of substrate solution (100uM SAM, 10uM SAHH, 15uM ThioGlo3 final concentration) was added to the wells bringing the final assay volume to 4uL. The assay plate was covered with metal lids. 5; Detection; Fluorescence; Initial fluorescence readout (background signal) was detected using the ViewLux microplate imager with an excitation filter of 340 nm and 450 nm emission filter. 6; Incubation; 30 min; Assay plates were incubation at room temperature in the dark. 7; Detection; Fluorescence; Final fluorescence readout was detected using the ViewLux microplate imager with an excitation filter of 340 nm and 450 nm emission filter. The data was normalized to the background fluorescence."}
{"smiles": "C#Cc1cccc(Nc2ncnc3cc(OC)c(OCCCCCCC(=O)NO)cc23)c1", "Potency": "22.1 µM (active)"}
{"smiles": "CNC(=O)c1ccccc1Nc1cc(Nc2ccc(N3CCOCC3)cc2OC)ncc1C(F)(F)F", "Potency": "8.79 µM (active)"}
{"smiles": "Cc1cc(C)nc(NC(=S)N2CCN(c3cccc(S(C)(=O)=O)c3)CC2)c1", "Potency": "12.3 µM (active)"}
{"smiles": "COc1cc2c(NC3CCN(C)CC3)nc(N3CCCN(C)CC3)nc2cc1OCCCCCN", "Potency": "30.8 µM (active)"}
{"smiles": "CCOc1ccc(Nc2nc(-c3c(C)nc4ccccn34)cs2)cc1", "Potency": "3.12 µM (active)"}
{"smiles": "C=Cc1c(C)c2cc3[nH]c(cc4nc(cc5nc(cc1[nH]2)C(C)=C5CCC(=O)O)C(CCC(=O)O)=C4C)c(C)c3C=C", "Potency": "15.4 µM (active)"}
{"smiles": "Oc1cc2c(c(Cl)c1O)CCNCC2c1ccccc1", "note": "(stereo not given)", "Potency": "30.8 µM (active)"}
{"smiles": "N.N.N.N.N.N.N.N.N.N.N.N.N.N.O.O.[Ru+4].[Ru+5].[Ru+5]", "Potency": "34.5 µM (active)"}
{"smiles": "O=C(O)c1ccc(Cc2c(-c3cccc(-c4ccccc4)c3)[nH]n(-c3nc(C(=O)O)cs3)c2=O)cc1", "Potency": "inactive"}
{"smiles": "COc1ccc(C2=Nn3c(nnc3-c3ccccc3Cl)SC2)cc1OC1CCCC1", "Potency": "inactive"}
{"smiles": "Fc1cc(-c2cccc3ncc(-c4cnn(C5CCNCC5)c4)nc23)cc(F)c1CN1CCOCC1", "Potency": "34.5 µM (active)"}
{"smiles": "O=S(=O)(Cc1ccccc1)Nc1ccc(-c2ccc3c(cnn3-c3ccc(F)cc3)c2)c(C(F)(F)F)c1", "Potency": "inactive"}
{"smiles": "O=C(Nc1ccc(S(=O)(=O)C(F)(F)F)cc1)C1=CCN(c2ncccc2C(F)(F)F)CC1", "Potency": "inactive"}
{"smiles": "COc1cc2c(NC3CCN(C(C)C)CC3)nc(N3CCCCC3)nc2cc1OCCCN1CCCCC1", "Potency": "inactive"}
{"smiles": "COc1ccc(C2=Nn3c(nnc3-c3ccccc3F)SC2)cc1OC1CCCC1", "Potency": "inactive"}
{"smiles": "O=C1NC(=O)/C(=C/c2ccc(-c3ccc(F)cc3O)o2)S1", "Potency": "30.8 µM (active)"}
{"smiles": "COc1cccc(C(=O)NCCNc2nc3cc(C)cc(C)c3cc2C#N)c1", "Potency": "44.1 µM (active)"}
{"smiles": "Cc1ccc(NC(=O)N2CCN(c3nc(N)nc4sc(-c5cccnc5)nc34)CC2)cc1", "Potency": "24.8 µM (active)"}
{"smiles": "COc1c/c(=C2\\C=c3ccccc3=N2)[nH]/c1=C/c1[nH]c(C)cc1C", "Potency": "24.8 µM (active)"}
{"smiles": "O=C(NCCN1CCCC1)c1cc(-c2ccc(CN3CCOCC3)cc2)nc2ccc(F)cc12", "Potency": "24.1 µM (active)"}
{"smiles": "Cc1cccc(C)c1OCC(N)C(C)C", "note": "(stereo not given)", "Potency": "1.54 µM (active)"}
{"smiles": "Cc1cccc(NC(=O)c2c(NC(=O)c3ccccc3)sc3c2CCCC3)c1", "Potency": "inactive"}
{"smiles": "COc1cc(N2CCC(N3CCN(C)CC3)CC2)ccc1Nc1ncc(Cl)c(-c2c[nH]c3ccccc23)n1", "Potency": "17.5 µM (active)"}
{"smiles": "CN(C)CCCC1(c2ccc(F)cc2)OCc2cc(C#N)ccc21", "note": "(stereo not given)", "Potency": "inactive"}
{"smiles": "CN=c1nc(-c2ccccc2)n(-c2ccccc2)s1", "Potency": "5.55 µM (active)"}
{"smiles": "COc1ccc2nc(-c3cc(OC)c(OC)c(OC)c3)cc(C(=O)NCC(=O)Nc3ccc(C(C)=O)cc3)c2c1", "Potency": "31.2 µM (active)"}
{"smiles": "Fc1cc(Nc2nc(-c3ccncc3)nc3ccccc23)ccc1N1CCNCC1", "Potency": "21.8 µM (active)"}
{"smiles": "COc1cc2nc(N3CCOCC3)nc(NC(C)C)c2cc1OC", "Potency": "inactive"}
{"smiles": "COc1cc2c(NC3CCN(C4CCCCC4)CC3)nc(N3CCCN(C)CC3)nc2cc1OCCCN1CCCCC1", "Potency": "43.5 µM (active)"}
{"smiles": "Cc1cc2c(C(C)C)c(O)c(O)c(C=O)c2c(O)c1-c1c(C)cc2c(C(C)C)c(O)c(O)c(C=O)c2c1O", "Potency": "38.8 µM (active)"}
{"smiles": "CC(C)c1cc(CNc2nc(Nc3cc(C4CC4)[nH]n3)cc(N3CCN(C)CC3)n2)on1", "Potency": "7.84 µM (active)"}
{"smiles": "COc1cc2c(NC3CCN(C(C)C)CC3)nc(N3CCCCCC3)nc2cc1OCCCN1CCCC1", "Potency": "38.8 µM (active)"}
{"smiles": "FC(F)(F)c1cccc(N2CCN(C(=S)Nc3ccccn3)CC2)c1", "Potency": "1.54 µM (active)"}
{"smiles": "COc1c(C(C)C)c(O)c(O)c2c1C(OC)[C@H]1OC(=O)[C@@]23CCCC(C)(C)[C@H]13", "note": "(stereo not given in full)", "Potency": "6.1 µM (active)"}
{"smiles": "Cc1cnc(Nc2ccc(F)cc2Cl)nc1-c1c[nH]c(C(=O)NC(CO)c2cccc(Cl)c2)c1", "note": "(stereo not given)", "Potency": "6.22 µM (active)"}
{"smiles": "COc1cc2c(NC3CCN(C(C)C)CC3)nc(N3CCCN(c4ccccc4)CC3)nc2cc1OCCCN1CCCC1", "Potency": "55.5 µM (active)"}
{"smiles": "c1cc(CN2CCCCC2)cc(OCCCNc2nc3ccccc3s2)c1", "Potency": "inactive"}
{"smiles": "COc1ccc(-c2cc3c(C)nc(N)nc3n(C3CCC(OCCO)CC3)c2=O)cn1", "note": "(stereo not given)", "Potency": "13.9 µM (active)"}
{"smiles": "CC/C(=C(\\c1ccccc1)c1ccc(OCCN(C)C)cc1)c1ccccc1", "Potency": "inactive"}
{"smiles": "COc1ccc(C2=Nn3c(nnc3-c3ccccc3C)SC2)cc1OC", "Potency": "34.5 µM (active)"}
